A selection: hits, their analogues and other compounds. The true share with any hit is near 6.5%.
HT1080NT lethal = qHTS for induction of synthetic lethality in tumor cells producing 2HG: qHTS for the HT-1080-NT fibrosarcoma cell line | AID 686970, 2013 | 360,000 compounds, 1.6% hits | HT-1080-NT fibrosarcoma viability, CellTiter-Glo ATP luminescence, 48 h | Potency, µM (titrated, usually from 46.1 µM), for inactives: at the top dose activity, negative = less viability, hits mostly cytotoxic;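 note: NT is the 2HG producing partner of a matched IDH1 knockdown line; potency is the fitted concentration of half-maximal effect; 0% = DMSO-treated cells and -100% = media-only wells without cells; nearly all actives have a fitted effect of over 55% in size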
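Fibrosarcoma NT cells, 750 per well in 5% FBS RPMI, were exposed to compound for 48 hours. Viability: CellTiter-Glo luminescence.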
IL-1B inflam inh = qHTS for Inhibitors of Inflammasome Signaling: IL-1-beta AlphaLISA Primary Screen; AID 743279, 2014; 360,000 compounds, 4.7% hits; activity change, % at 57.5 µM; THP-1 LPS/ATP IL-1B secretion, AlphaLISA, 16 h; stronger effect = lower value; in the data active = activity change below about -50%; inconclusive = mostly about -30% to -49%; note: % is set by controls: 0 for no effect and ±100 for the full control effect
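Secreted IL-1B measured by AlphaLISA bead assay after 16 h compound exposure of THP-1 cells; compounds (final up to 57.5 uM) added 1 h before LPS (250 ng/mL) and ATP (1.25 mM) stimulation; lower signal means less secretion.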
TGFb inhibitor = qHTS for Inhibitors of TGF-b; 410,000 compounds, 1.2% hits; AID 588855, 2011; Potency, µM (titrated, usually from 46.1 µM), for inactives: at the highest dose activity, negative = inhibition, usual class: inhibitors; HepG2 CAGA-GFP TGF-b/SMAD3 reporter, GFP fluorescence, 18 h; TGF-beta stimulated, 500 pg/mL final; note: potency is the fitted concentration of half-maximal effect; % is set by controls: 0 for no effect and ±100 for the full control effect; nearly all actives have a fitted effect of over 65% in size
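Read-out: total well GFP (ex488/em500-530) summed from mean per-cell fluorescence. Cells: HEPG2 CAGA-GFP, 1% FBS DMEM, 18 h at 37 degrees C with 500 pg/mL final TGF-beta. Unstimulated wells served as the full-inhibition control; stimulated DMSO wells = 0%.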
HepG2 viability = qHTS for Inhibitors of TGF-b: Cytotox Counterscreen; HepG2 CAGA-GFP viability, ATP luminescence, 18 h; Potency, µM (doses to about 46.1 µM), without a hit: top-dose activity change, negative = cytotoxicity, hits mostly cytotoxic; 410,000 compounds, 0.76% hits; AID 588856, 2011; note: potency is the fitted concentration of half-maximal effect
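HepG2 CAGA-GFP cells (1000/well, DMEM with 1% FBS) received compound, then TGF-beta at 500 pg/mL final, and were incubated 18 hours at 37 degrees C. Viability was read by CellTiter-Glo luminescence. Media-only wells were set as complete cell-killing and DMSO as no toxicity.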
Giardia kill = Small Molecules that selectively kill Giardia lamblia: qHTS | 340,000 compounds, 0.15% hits | Giardia lamblia trophozoite viability | AID 540267, 2011 | activity change, % at 7.66 µM, hits read low; in the data active = activity change below about -80%; inconclusive = between about -30% and that limit;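 note: parasites exposed to compound for two days anaerobically before the ATP read; % is set by controls: 0 for no effect and ±100 for the full control effect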
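Giardia lamblia trophozoites (100 cells/well) were incubated with compounds for 48 h at 37 deg C under anaerobic conditions. Viability was read as ATP content by one-step luminescence after 15-30 min at room temperature.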
HT1080 IDH1KD tx = qHTS for induction of synthetic lethality in tumor cells producing 2HG: qHTS for the HT-1080-IDH1KD cell line. HT-1080 IDH1 knockdown viability, ATP luminescence, 48 h. Potency, µM (titrated, usually from 46.1 µM), for the others: at the top dose activity, negative = toxicity, most hits filed as cytotoxic. 360,000 compounds, 2% hits. AID 686971, 2013;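 note: potency is the fitted concentration of half-maximal effect; 0% = DMSO wells and -100% = cell-free medium wells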
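After a 2 h attachment period, IDH1KD HT-1080 cells took pin-transferred compound for 48 h at 37 °C; ATP-based luminescence after 10 min room-temperature reagent incubation reported viability.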
* hit, by the source's call; u = inconclusive; x = no result shown. Unless noted, calls come from the whole dose curve; as a rule, active = well fitted curve in the direction sought with a large enough effect; inconclusive = small, poorly fitted or top-dose-only effect, or another doubt; inactive = no such curve, though single readings can be large; an effect the other way counts as inactive or inconclusive.

SMILES	HT1080NT lethal	IL-1B inflam inh	TGFb inhibitor	HepG2 viability	Giardia kill	HT1080 IDH1KD tx
c1ccc(CN2CCN(CCOCCOc3cccc4ccccc34)CC2)cc1	16µM*	-81*	-5%	-17%	-5	u
Nc1ccc(C(=O)N/N=C\c2cc(N=Nc3cccc4ccccc34)ccc2O)cc1	u	27	-31%	-10%	7	12µM*
O=C1C[C@@H](c2ccccc2)Oc2cc(O)cc(O)c21	13%	6	-16%	-5%	u	22%
CCC1CCCCN1CCCNC(=O)c1ccc2c(c1)c(C)c(C)n2CC (stereo not given)	u	-12	3%	-26%	24	u
O=C1NC(Cc2ccc(O)cc2)c2nc3ccc(Br)cc3c(=O)n2-c2cc3ccccc3cc21 (stereo not given)	16µM*	-24	13µM*	-36%	x	13µM*
Cc1ccccc1C(=O)N/N=C/c1ccc([N+](=O)[O-])s1	20µM*	-65*	u	-109%	u	8.9µM*
O=C(CSc1ccc(Cl)cc1)N1CCN(c2c(Cl)cccc2[N+](=O)[O-])CC1	-29%	-14	u	2%	14	-28%
COc1cc2c(cc1OC)/C(=C/C(=O)c1ccc(OC)c([N+](=O)[O-])c1)NCC2	-22%	u	5%	-12%	4	u
CC(CCc1ccco1)NC(=O)Cn1ncc2c1-c1ccccc1OC2 (stereo not given)	-10%	-9	2%	-4%	23	6%
CC1(C)C(=O)N(CC(=O)Nc2ccc(Br)cc2F)c2ccccc21	x	x	-26%	-2%	x	x
CCN1CCN(CCNC(=O)CCc2c(C)c3c(C)nn(-c4ccccc4)c3n(C)c2=O)CC1	u	-61*	-1%	-22%	20	u
O=C(c1ccc(S(=O)(=O)Cc2cc(F)ccc2F)c([N+](=O)[O-])c1)N1CCCCC1	-2%	-110*	u	-1%	-7	-14%
C[C@@H]1C(c2cccc(Cl)c2)=NN(c2ccccc2)[C@H]1C(=O)N1CCOC1=O	-9%	-78*	20µM*	-48%	-19	-13%
COc1cc(C2NC(=O)NC(c3ccccc3)=C2C(C)=O)ccc1OCC#N (stereo not given)	3%	26	-8%	3%	2	10%
COc1ccc(NC(=O)c2cc3n(n2)C(C(F)(F)F)CC(c2ccco2)N3)cc1 (stereo not given)	-51%	u	-1%	-32%	13	-43%
CN(C)CCCN(C(=O)CCc1ccccc1)c1nc2ccc(Br)cc2s1	18µM*	-102*	16µM*	-102%	-5	u
CC(=O)c1cccc(NC(=O)CSc2nc3ccccc3c(=O)n2CCCN2CCOCC2)c1	-15%	-11	22%	-19%	3	0%
CCOc1cc(CNc2ccc3c(c2)OCCO3)cc(Br)c1OC	2.3µM*	22	u	-17%	2	1.5µM*
Cc1[nH]c2ccccc2c(=O)c1CN(C)Cc1ccccc1	-1%	-11	4%	-2%	0	2%
CSc1ccc(CN(C)C(=O)CCNS(=O)(=O)c2ccc(C)c(C)c2)cc1	0%	-25	-5%	3%	-6	3%
COCCN=C1N[C@@H](c2cccc(C(F)(F)F)c2)C(C(=O)OC)=C(C)N1Cc1ccccc1	u	-56*	-19%	-25%	1	-6%

Screens deposited in PubChem BioAssay by National Center for Advancing Translational Sciences (NCATS).
